Only a selection was taken, and hits are over-represented in it overall.
Tb PYK inh = qHTS of Trypanosoma Brucei Inhibitors; AID 624173, 2012; hit rate 0.12% among 410,000; TbPYK enzyme, Kinase-Glo Plus ATP luminescence, 45 min; Potency, µM (highest dose often 76.8 µM), usual class: inhibitors; note: nearly all actives have a fitted effect of over 50% in size
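Luminescence from Kinase-Glo Plus, added after a 45-minute room-temperature reaction, served as the end-point read-out. The enzyme and substrate were preincubated with compound before ADP (130 uM final) initiated turnover. Concentration-effect curves came from normalized qHTS data.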
Giardia FBPA inh = qHTS Assay for Inhibitors of Fructose-1,6-bisphosphate Aldolase from Giardia Lamblia; A8B2U2; purified Giardia FBPA; Potency, µM (highest dose often 59.6 µM), hits mostly inhibitors; hit rate 0.71% among 290,000; AID 2451, 2010; note: nearly all actives have a fitted effect of over 55% in size
Target sequence (A8B2U2 whole entry, looked up): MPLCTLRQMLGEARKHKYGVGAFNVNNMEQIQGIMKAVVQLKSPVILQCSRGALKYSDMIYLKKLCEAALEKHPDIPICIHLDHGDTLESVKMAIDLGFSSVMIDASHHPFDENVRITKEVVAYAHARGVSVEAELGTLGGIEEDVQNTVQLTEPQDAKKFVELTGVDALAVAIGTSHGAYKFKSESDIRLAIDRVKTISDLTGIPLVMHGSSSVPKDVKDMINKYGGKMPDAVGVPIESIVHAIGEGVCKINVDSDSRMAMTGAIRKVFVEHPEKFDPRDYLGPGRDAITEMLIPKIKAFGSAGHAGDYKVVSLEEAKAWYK
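Giardia FBPA (40 nM reagent) was preincubated 10 min at RT with compound (up to 57.5 uM final), then substrate plus GAPDH/TPI/NAD/arsenate coupling system with diaphorase/resazurin was added; resorufin fluorescence (525/598 nm) was read after 20 min.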
LmPK inh = qHTS Assay for Inhibitors of Leishmania Mexicana Pyruvate Kinase (LmPK) | Q27686 | purified LmPK, Kinase-Glo ATP luminescence, 1 h | Potency, µM (titrated, usually from 57.5 µM), actives largely listed as inhibitors | hit rate 0.37% among 290,000 | AID 1721, 2009
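In 50 mM imidazole pH 7.2 with 7 mM MgCl2, LmPK (0.1 nM) turned over PEP (0.5 mM) and ADP (0.1 mM) for 1 h at room temperature. Luciferase read-out of ATP.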
RE007 growth inh = qHTS Assay for Inhibitors of the HIV-1 protein Vpr | S. pombe RE007 Vpr strain, BacTiter-Glo ATP luminescence, 24 h | Potency, µM (highest dose often 92.2 µM), most hits filed as inhibitors | hit rate 0.21% among 360,000; active = well fitted falling curve with a large enough effect; inconclusive = small, poorly fitted or top-dose-only effect; inactive = no such curve, though single readings can be large or run the other way; note: nearly all actives have a fitted effect of over 50% in size
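Fission yeast strain RE007, carrying one chromosomally integrated HIV-1 vpr copy, was seeded at OD 0.01 in PMG+AL medium with 23 nL pinned compound. After 24 h at 30 °C and 99% humidity, viability was read by BacTiter-Glo luminescence.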
Shiga toxin inh = A qHTS for Small Molecule Inhibitors of Shiga Toxin; Vero cells, Shiga toxin protein synthesis inhibition reporter; inhibition, % at 38.7 µM; hit rate 9.2% among 290,000; AID 2315, 2010; in the data active = inhibition mostly above about 28%, no sharp cut-off; inactive = mostly below about 43%
Cycloheximide cs = Cycloheximide Counterscreen for Small Molecule Inhibitors of Shiga Toxin | cell reporter, cycloheximide protein synthesis inhibition counterscreen | max response, % | hit rate 12% among 300,000 | AID 2314, 2010; in the data active = max response mostly above about 13%, no sharp cut-off; inactive = mostly below about 14%; note: read at 38.3 µM for the half of the compounds with a filed dose
Large screens that a line does not name were inactive. Unless noted, calls come from the whole dose curve; as a rule, active = well fitted curve in the direction sought with a large enough effect; inconclusive = small, poorly fitted or top-dose-only effect, or another doubt; inactive = no such curve, though single readings can be large; an effect the other way counts as inactive or inconclusive.

CCOC(=O)c1c(S(=O)(=O)N2CCCC(C(=O)Nc3ccc(OCC)cc3)C2)c(C)n(C)c1C (stereo not given)	none (no result: Giardia FBPA inh, LmPK inh, RE007 growth inh, Shiga toxin inh, Cycloheximide cs)
C[C@H](NC(=O)[C@@H](Cc1c[nH]c2ccccc12)NC(=O)[C@@H](N)Cc1cnc[nH]1)C(=O)N[C@@H](Cc1c[nH]c2ccccc12)C(=O)N[C@H](Cc1ccccc1)C(=O)N[C@@H](CCCCN)C(N)=O	none (no result: Tb PYK inh, LmPK inh, RE007 growth inh)
CCOc1ccccc1-n1c(CNc2ccc(F)cc2)nnc1SCC(=O)NCc1ccco1	Cycloheximide cs 22
O=C(CC1NCCC[C@H]1O)Cn1cnc2cc(Br)c(Cl)cc2c1=O (stereo not given in full)	none (no result: Giardia FBPA inh, LmPK inh, RE007 growth inh, Shiga toxin inh, Cycloheximide cs)
Cc1ccc(Nc2nc(N)nc(CN3CCCCCC3)n2)c(C)c1	none
N#Cc1nc(COc2ccc(F)cc2)oc1N1CCCCC1	Cycloheximide cs 27.2
Cc1cc(C(=O)N/N=C/c2cc(Br)ccc2OC(=O)c2ccc(Br)cc2)n[nH]1	none (no result: Tb PYK inh, RE007 growth inh)
CCOC(=O)C1CCN(C(=O)CSc2n[nH]c(-c3ccc(OC)cc3)n2)CC1	none (no result: Giardia FBPA inh, LmPK inh, RE007 growth inh, Shiga toxin inh, Cycloheximide cs)
O=C1CC(N2CCC(c3nc4ccccc4[nH]3)CC2)C(=O)N1c1ccccc1F (stereo not given)	RE007 growth inh 35µM
O=C(COC(=O)c1cccs1)Nc1cccc(Cl)c1	none (no result: Giardia FBPA inh, LmPK inh, Shiga toxin inh, Cycloheximide cs)
Cc1nnc(SCc2ccc3c(c2)OCO3)s1	Shiga toxin inh 142, Cycloheximide cs 81
O=C(C1CC1)N1CCc2cc(S(=O)(=O)NCc3ccccc3)ccc21	Cycloheximide cs 14 (no result: Giardia FBPA inh)
CC1(C)CC(=O)C(C=Nc2ccc3cn[nH]c3c2)=C(O)C1	RE007 growth inh inconclusive
CCOP(=O)(OCC)/C(=C/N1CCCCC1)NC(=O)c1ccccc1	Cycloheximide cs 12.5
COc1cccc(NC(=O)CCC(=O)Nc2cccc(OC)c2)c1	none
CCN1CCCC1Cn1c(-c2ccccc2)nc2c(N3CCOCC3)nc(C)nc21 (stereo not given)	none (no result: Tb PYK inh, LmPK inh, RE007 growth inh, Shiga toxin inh, Cycloheximide cs)
Cc1c(Cl)cccc1NC(=O)Cn1nc(C)c2sc3ccccc3c2c1=O	none (no result: Giardia FBPA inh, LmPK inh, RE007 growth inh, Shiga toxin inh, Cycloheximide cs)
CC(CC(=O)N1CCc2ccccc21)c1ccccc1 (stereo not given)	Cycloheximide cs 18
C/C(CC(=O)Nc1ccc(Cl)cc1)=N\NC(=O)C(=O)N1CCCCC1	Shiga toxin inh 52.1, Cycloheximide cs 16.1
COc1ccc2cc(-c3csc(-c4cccnc4)n3)ccc2c1	Cycloheximide cs 26
Cc1ccc(C)c(Cn2c3ccccc3c3cnn(CC(=O)NC4CCCCCC4)c(=O)c32)c1	none (no result: Giardia FBPA inh, LmPK inh, RE007 growth inh, Shiga toxin inh, Cycloheximide cs)
C[C@@H](C(=O)Nc1ccc2ccccc2c1)[C@@H]1C[C@@]1(C)[C@@H](NS(=O)(=O)c1ccc(-c2ccccc2)cc1)c1ccccc1	none (no result: Tb PYK inh, LmPK inh, RE007 growth inh, Shiga toxin inh, Cycloheximide cs)
COc1cccc(NC(=O)CN2CCc3ccccc3C2)c1	Cycloheximide cs 17.3
c1ccc2oc(SCc3cn4ccccc4n3)nc2c1	Shiga toxin inh 65.1, Cycloheximide cs 52.5
O=C(c1ccc(O)c(Br)c1)c1cc(Br)ccc1O	RE007 growth inh 63µM (no result: Giardia FBPA inh, LmPK inh, Shiga toxin inh, Cycloheximide cs)
CCn1nnnc1SCC(=O)Nc1ccc2c(c1)OCCO2	Shiga toxin inh 64, Cycloheximide cs 44
Cc1ccc2c(COC(=O)c3c(C)noc3C)cc(=O)oc2c1	none
COC(=O)c1ccc(C(=O)OC)c(N)c1	none (no result: Tb PYK inh, RE007 growth inh)
COc1ccc(C(=O)Nc2nnc(CC(=O)N/N=C/c3ccc(O)cc3O)s2)cc1	Shiga toxin inh 42.9, Cycloheximide cs 17.2 (no result: Tb PYK inh, RE007 growth inh)
Cc1cc(NC(=O)CCl)n(-c2nc3ccccc3s2)n1	none
COc1ccc(CC(=O)c2ccc(OC)c(OC)c2C)cc1OC	Shiga toxin inh 56, Cycloheximide cs 23
CC(C1OC(C)(C)C(O)C1O)C1CC[C@@]2(C)C3=CCC4C(C)(C)C(=O)CC[C@]4(C)C3CC[C@@]12C (stereo not given in full)	none (no result: Tb PYK inh, LmPK inh, RE007 growth inh, Shiga toxin inh, Cycloheximide cs)
O=C(Nc1c2c(nn1-c1ccc(Cl)cc1)CS(=O)(=O)C2)c1cccc(F)c1	none (no result: Giardia FBPA inh, LmPK inh, RE007 growth inh, Shiga toxin inh, Cycloheximide cs)
O=C(Nc1nnc(-c2ccc3c(c2)CCCC3)o1)c1ccccc1Cl	Giardia FBPA inh inconclusive
CC(=O)NCCNC(=O)CNC(=O)c1ccc(Cl)cc1	none
O=c1[nH]c2ccccc2nc1CCc1ccccc1	Shiga toxin inh 71, Cycloheximide cs 24
Cc1ccc(N2C(=O)c3ccccc3C2C(=O)c2ccc(C)c(C)c2O)cc1 (stereo not given)	Cycloheximide cs 18
O=C(NC(=S)Nc1ccccc1N1CCCCC1)c1ccco1	none
C/C(N)=C(/C#N)C(=O)CSc1nnc(-c2ccc(OC(F)F)cc2)o1	Shiga toxin inh 99, Cycloheximide cs 35
O=C(c1ccc2c(c1)N(Cc1cccc(Cl)c1)C(=O)c1ccccc1S2)N1CCOCC1	none (no result: Giardia FBPA inh, LmPK inh, RE007 growth inh, Shiga toxin inh, Cycloheximide cs)
